# According to PubChem BioAssay (NCI):
# This is part of a sample that, as a whole, favours compounds with a hit. Of some 79,000 tested, about 15% had one in any assay. Unmarked numbers belong to inactive results. Calls of active or inactive are those of the source. Rule as the data show it: active = growth inhibition above about 70%; inactive = the rest.
# Tests used:
# [1] = NCI Yeast Anticancer Drug Screen. Data for the wt1 strain (AID 149);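 also: 0% = growth of vehicle-treated wt1 cultures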; settings: S. cerevisiae wt1 strain (SPY 50644) growth inhibition, hits give high values
# How it was run: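 Yeast wt1 strain exposed to compounds; growth inhibition measured relative to vehicle-treated controls.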
# [2] = NCI Yeast Anticancer Drug Screen. Data for the rad50EPP+ strain (AID 151);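 also: 0% = growth of vehicle-treated control cultures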; settings: S. cerevisiae rad50 mutant strain, hits give high values
# How it was run: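 Compounds were applied to the rad50EPP+ yeast strain, which bears a defined DNA repair alteration, and growth inhibition was determined relative to vehicle-treated cultures.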
# [3] = NCI Yeast Anticancer Drug Screen. Data for the mgt1 strain (AID 153); settings: S. cerevisiae mgt1 mutant growth inhibition, hits give high values
# How it was run: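 Strain: mgt1 yeast, one of a set carrying defined DNA damage repair or cell cycle control alterations. Compound-treated growth compared with vehicle.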
# [4] = NCI Yeast Anticancer Drug Screen. Data for the rad50 strain (AID 155);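 also: 0% = growth of vehicle-only cultures of the same strain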; settings: S. cerevisiae rad50 strain growth inhibition, hits give high values
# How it was run: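 Yeast carrying a defined DNA repair defect were exposed to test compounds, and growth was compared with vehicle-treated controls to give percent inhibition.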
# [5] = NCI Yeast Anticancer Drug Screen. Data for the mec2-1 strain (AID 157); settings: S. cerevisiae mec2-1 strain, hits give high values
# How it was run: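 Strain: mec2-1 (DNA repair/cell cycle alteration). Compound exposure, then growth measured; inhibition expressed relative to vehicle.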
# [6] = NCI Yeast Anticancer Drug Screen. Data for the rad14 strain (AID 159);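 also: 0% = growth of vehicle-treated control cultures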; settings: S. cerevisiae rad14 strain growth inhibition, hits give high values
# How it was run: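 Yeast cells carrying a defined DNA-repair defect were exposed to compounds, and growth inhibition was calculated relative to vehicle-treated control cultures.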
# [7] = NCI Yeast Anticancer Drug Screen. Data for the sgs1 mgt1 strain (AID 161);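 also: 0% = growth of cultures given vehicle only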; settings: S. cerevisiae sgs1 mgt1 strain, hits give high values
# How it was run: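 Genetically altered yeast, compound exposure, growth inhibition relative to vehicle.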
# [8] = NCI Yeast Anticancer Drug Screen. Data for the CLN2oe strain (AID 163);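 also: 0% = growth of vehicle-only control cultures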; settings: S. cerevisiae CLN2oe strain, hits give high values
# How it was run: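 Growth of a genetically modified yeast strain is measured after compound exposure and compared with cultures given vehicle alone.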
# [9] = NCI Yeast Anticancer Drug Screen. Data for the cln2 rad14 strain (AID 165);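 also: 0% = growth equal to vehicle treated cultures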; settings: S. cerevisiae cln2 rad14 strain, hits give high values
# How it was run: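 Compounds are applied to the cln2 rad14 yeast strain, and growth is then compared with that of vehicle-treated cultures to give inhibition.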
# [10] = NCI Yeast Anticancer Drug Screen. Data for the bub3 strain (AID 167); settings: S. cerevisiae bub3 mutant strain, hits give high values
# How it was run: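 Compounds were applied to a genetically altered yeast strain carrying a cell-cycle control defect. Growth inhibition was scored against vehicle-treated controls.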
# [11] = NCI Yeast Anticancer Drug Screen. Data for the wt2 strain (AID 169);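 also: 0% = growth of vehicle-treated yeast cultures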; settings: S. cerevisiae wt2 strain growth inhibition, hits give high values
# How it was run: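 This strain belongs to a panel of yeast strains with defined genetic alterations in DNA damage repair or cell cycle control. Compounds are applied, and growth inhibition is measured against vehicle-treated cultures.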
# [12] = NCI Yeast Anticancer Drug Screen. Data for the mlh1 strain (AID 171);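 also: 0% = growth of vehicle-treated control cultures of the same strain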; settings: S. cerevisiae mlh1 strain growth inhibition, hits give high values
# How it was run: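 Growth of the mutant yeast strain after compound exposure, expressed as inhibition relative to vehicle-only controls.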
# [13] = NCI Yeast Anticancer Drug Screen. Data for the sgs1 strain (AID 173);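 also: 0% = growth of vehicle-only control cultures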; settings: S. cerevisiae sgs1 mutant, hits give high values
# How it was run: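 Growth of a yeast strain bearing a defined genetic alteration is measured after compound treatment. Inhibition is expressed relative to vehicle-only controls.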
# [14] = NCI Yeast Anticancer Drug Screen. Data for the mlh1 rad18 strain (AID 175); settings: S. cerevisiae mlh1 rad18 strain growth inhibition, hits give high values
# How it was run: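 Read-out is yeast growth inhibition, calculated against vehicle-only controls. The compound was applied to a strain engineered with DNA damage repair alterations.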
# [15] = NCI Yeast Anticancer Drug Screen. Data for the rad18 strain (AID 177); settings: S. cerevisiae rad18 mutant growth inhibition, hits give high values
# How it was run: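 Growth of the mutant yeast strain after compound exposure, normalised to vehicle-only cultures.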
# [16] = at 5.0 µM (retest, dose inferred, filed as 0.5)
# [17] = at 50.0 µM (retest, dose inferred, filed as 5.0)
compound,measurement,setting,value
CC(C)OC(=O)NNc1cc(Cl)ccc1Cl,growth inhibition,[1]; at 1.2 µM,-2%
same,growth inhibition,[1]; at 3.7 µM,5%
same,growth inhibition,[1]; at 11.0 µM,29%
same,growth inhibition,[1]; at 33.0 µM,34%
same,growth inhibition,[1]; at 100.0 µM,31%
same,growth inhibition,[2]; at 1.2 µM,20%
same,growth inhibition,[2]; at 3.7 µM,27%
same,growth inhibition,[2]; at 11.0 µM,60%
same,growth inhibition,[2]; at 33.0 µM,72% (active)
same,growth inhibition,[2]; at 100.0 µM,88% (active)
same,growth inhibition,[3]; at 1.2 µM,-4%
same,growth inhibition,[3]; at 3.7 µM,2%
same,growth inhibition,[3]; at 11.0 µM,19%
same,growth inhibition,[3]; at 33.0 µM,21%
same,growth inhibition,[3]; at 100.0 µM,88% (active)
same,growth inhibition,[4]; at 1.2 µM,-3%
same,growth inhibition,[4]; at 3.7 µM,22%
same,growth inhibition,[4]; [16],19%
same,growth inhibition,[4]; at 11.0 µM,41%
same,growth inhibition,[4]; at 33.0 µM,36%
same,growth inhibition,[4]; [17],44%
same,growth inhibition,[4]; at 50.0 µM,38%
same,growth inhibition,[4]; at 100.0 µM,87% (active)
same,growth inhibition,[5]; at 1.2 µM,-4%
same,growth inhibition,[5]; at 3.7 µM,8%
same,growth inhibition,[5]; [16],9%
same,growth inhibition,[5]; at 11.0 µM,34%
same,growth inhibition,[5]; at 33.0 µM,33%
same,growth inhibition,[5]; [17],20%
same,growth inhibition,[5]; at 50.0 µM,36.4%
same,growth inhibition,[5]; at 100.0 µM,77% (active)
same,growth inhibition,[6]; at 1.2 µM,-4%
same,growth inhibition,[6]; at 3.7 µM,3%
same,growth inhibition,[6]; at 11.0 µM,20%
same,growth inhibition,[6]; at 33.0 µM,48%
same,growth inhibition,[6]; at 100.0 µM,99% (active)
same,growth inhibition,[7]; [16],17%
same,growth inhibition,[7]; [17],48%
same,growth inhibition,[7]; at 50.0 µM,44.2%
same,growth inhibition,[8]; at 1.2 µM,-1%
same,growth inhibition,[8]; at 3.7 µM,4%
same,growth inhibition,[8]; at 11.0 µM,29%
same,growth inhibition,[8]; at 33.0 µM,50%
same,growth inhibition,[8]; at 100.0 µM,59%
same,growth inhibition,[9]; [16],4%
same,growth inhibition,[9]; [17],21%
same,growth inhibition,[9]; at 50.0 µM,26%
same,growth inhibition,[10]; at 1.2 µM,4%
same,growth inhibition,[10]; at 3.7 µM,-1%
same,growth inhibition,[10]; [16],32%
same,growth inhibition,[10]; at 11.0 µM,19%
same,growth inhibition,[10]; at 33.0 µM,39%
same,growth inhibition,[10]; [17],60%
same,growth inhibition,[10]; at 50.0 µM,99% (active)
same,growth inhibition,[10]; at 100.0 µM,47%
same,growth inhibition,[11]; at 1.2 µM,3%
same,growth inhibition,[11]; at 3.7 µM,4%
same,growth inhibition,[11]; at 11.0 µM,23%
same,growth inhibition,[11]; at 33.0 µM,29%
same,growth inhibition,[11]; at 100.0 µM,35%
same,growth inhibition,[12]; at 1.2 µM,-1%
same,growth inhibition,[12]; at 3.7 µM,8%
same,growth inhibition,[12]; at 11.0 µM,41%
same,growth inhibition,[12]; at 33.0 µM,50%
same,growth inhibition,[12]; at 100.0 µM,58%
same,growth inhibition,[13]; at 1.2 µM,0%
same,growth inhibition,[13]; at 3.7 µM,10%
same,growth inhibition,[13]; at 11.0 µM,44%
same,growth inhibition,[13]; at 33.0 µM,44%
same,growth inhibition,[13]; at 100.0 µM,54%
same,growth inhibition,[14]; [16],57%
same,growth inhibition,[14]; [17],89% (active)
same,growth inhibition,[14]; at 50.0 µM,75.2% (active)
same,growth inhibition,[15]; at 1.2 µM,2%
same,growth inhibition,[15]; at 3.7 µM,69%
same,growth inhibition,[15]; at 11.0 µM,69%
same,growth inhibition,[15]; at 33.0 µM,62%
same,growth inhibition,[15]; at 100.0 µM,86% (active)
